This assay in a line: inhibitors of HIV fusion peptide binding, primary screen, biochemical, uHTS, fluorescence dequenching (AID 1986). The settings on record: cell-free peptide binding, 30 min, stronger effect = higher value.
Where [1] appears, read: measured here: repeat confirmation average inhibition, at 18.6 µM.

Here are results for 87 compounds from PubChem BioAssay AID1986 (Sanford-Burnham Center for Chemical Genomics, 2009).

The structures appear in SMILES notation. The campaign covered roughly 290,000 compounds. About 890 (0.31%) were called active. No stated cut-off is given here; in the data, active means inhibition mostly above about 52% (no sharp cut-off); inactive means mostly below about 76%. The sample as a whole holds a higher share of actives than the screen did.

As usually defined, the inhibition is the relative decrease from the control value, in per cent. On to `CCS(=O)(=O)C1=NSC2=NC(=O)/C(=C\c3ccc(OC(=O)c4ccco4)c(OC)c3)C(=N)N21`, for which, for the setting “at 20 µM”, the inhibition was 20.4% (inactive).

Consider `Cc1ccc(S(=O)(=O)N(CC(=O)Nc2ccccc2C(=O)O)c2ccccc2)cc1`, for which, under “at 20 µM”, the inhibition is 10.7% (inactive). Turning to `COc1ccccc1-c1c(C(F)(F)F)oc2cc(OCC(=O)Nc3ccccc3C(F)(F)F)ccc2c1=O`, the inhibition (at 20 µM) is 3.1% (inactive). `O=C(N=c1ccn(-c2nc3ccccc3nc2NS(=O)(=O)c2ccc(Cl)cc2)cc1)c1ccccc1Cl`: under “at 20 µM”, the inhibition was 102% (active). As for `Cc1nc2c(C(=O)NCCc3ccccc3Cl)c[nH]n2c(=O)c1Cl`, under “at 20 µM”, the inhibition was 56.9% (active). For the compound `COc1cc(/C=C2\C(=O)ON=C2c2ccccc2)cc(Br)c1O`, the inhibition was 63.3% (active) (at 20 µM) and 106% under setting [1]. `Cc1cc(/C=C(/C#N)c2nc3ccccc3[nH]2)c(C)n1-c1cc(C(=O)O)cc(C(=O)O)c1`: the inhibition is, setting by setting: (at 20 µM) 63.6% (inactive); under setting [1], 40.2%. In the case of `COc1ccc(-c2cc(CCCC(=O)N3CCN(c4ccc(OC)cc4)CC3)no2)cc1`, the inhibition (at 20 µM) is -1.3% (inactive).

In the case of `CCOc1ccc(N(C(=O)c2snc(C(N)=O)c2N)C(CC)C(=O)NC2CCCC2)cc1` (stereo unspecified), under “at 20 µM”, the inhibition was 1.8% (inactive). Still for that read-out and setting: in the case of `COc1c(O)cc2oc(-c3ccc(O)c(O)c3)cc(=O)c2c1O` it was 20.2% (inactive); in that of `O=C(Nc1cc(C(=O)N2CCCC2)ccc1N1CCCC1)c1ccccc1F`, 2.6% (inactive); in that of `Cc1[nH]n(-c2ncc(-c3ccccc3)s2)c(=O)c1C(c1ccc(Cl)cc1)C(C#N)C#N` (stereo unspecified), 70.8% (active). Still for that read-out and setting: in the case of `Oc1ccc(Br)cc1/C=N/n1c(-c2ccccc2)n[nH]c1=S` it was 6% (inactive). With `Nc1c(C2=NCCO2)nnn1Cc1ccccc1`, the inhibition (at 20 µM) is -0.3% (inactive).

`Cc1ccc(S(=O)(=O)Nc2nc3ccccc3nc2Nc2cccc(S(=O)(=O)N3CCCC3)c2)cc1`: the inhibition (at 20 µM) is 72.4% (active). The same measure, in the same setting: in the case of `CCCn1nc([N+](=O)[O-])c(C(C#N)c2nc3ccccc3o2)c(Cl)c1=O` (stereo unspecified) it was 51.5% (active).

`Cn1c(CCNC(=O)C(C)(C)C)nc2ccccc21`: the inhibition (at 20 µM) was 1.8% (inactive). Still for that read-out and setting: in the case of `Cc1ccc(-c2cc3c(n2-c2ccc(C(=O)O)cc2)CCCC3=O)cc1` it was 9.8% (inactive); in that of `Cc1ccc(C(=O)/C=C/c2ccc(-c3ccc(C)cc3)o2)cc1`, 21.5% (inactive); in that of `N#C/C(=C/c1ccc(-c2ccc(Br)cc2)o1)C(=O)NC1CCCCC1`, 3.7% (inactive). For `Cc1cc[n+](-c2nc3ccccc3nc2[N-]S(=O)(=O)c2ccccc2)cc1`, the inhibition (at 20 µM) is 12.1% (inactive). As for `COC(=O)c1ccc(N)cc1O`, the inhibition (at 20 µM) is -0.9% (inactive). Same read-out and setting: then `N#Cc1ccc2ccn(CC(=O)NCc3ccccc3)c2c1`, with -1.6% (inactive); and `CN(C)/C=C(/C(=O)c1ccc(Cl)c(Cl)c1)S(C)(=O)=O`, with 0.6% (inactive); and `CN1CCN(c2ccc(NC(=O)COc3ccccc3[N+](=O)[O-])cc2)CC1`, with -1.4% (inactive). On the same count and under the same terms, then `O=C1C=C(Nc2ccc(Cl)cc2)C(=O)N1c1ccc(Cl)cc1`, with 54.8% (active); and `O=C(OCc1ccccc1)c1cnc(Cl)c(Cl)c1`, with -1.7% (inactive); and `O=C(NC1CC2CCCC(C1)N2Cc1ccco1)NC12CC3CC(CC(C3)C1)C2` (stereo unspecified), with 0.1% (inactive). For the compound `CN(C)c1cccc2c(C=C(C#N)C#N)ccc(N(C)C)c12`, the inhibition (at 20 µM) was 89.8% (active). Same read-out and setting: then `COc1cc(/C=N/N=C2/NC(=O)C(CC(=O)O)S2)ccc1OCc1cccc(Cl)c1` (stereo unspecified), with 47.1% (inactive).

Turning to `COc1cc(/C=C2/SC(=O)N(Cc3ccccc3)C2=O)ccc1OCc1ccncc1`, under “at 20 µM”, the inhibition is -4.2% (inactive). The same measure, in the same setting: then `CS(=O)(=O)C1=NN2C(=N)/C(=C\c3ccc(OC(=O)c4ccco4)cc3)C(=O)N=C2S1`, with 47.6% (inactive); and `Cc1cc(Sc2nc(N)ncc2[N+](=O)[O-])ncn1`, with -1.5% (inactive); and `CCOC(=O)c1cc2c(=O)n3cccc(C)c3nc2n(C)c1=N`, with 59.9% (active).

As for `O=C(Nc1ccc(O)cc1C(=O)O)c1ccc2c(c1)C(=O)N(Cc1ccco1)C2=O`, the inhibition (at 20 µM) is 24.6% (inactive). The same measure, in the same setting: in the case of `CC(C)Nc1cc(N2CCCC2)ccc1[N+](=O)[O-]` it was -0.2% (inactive); in that of `COc1ccccc1C(=O)N/C(=C/c1ccc(Br)cc1)C(=O)NCCO`, 7.1% (inactive); in that of `CN(C)S(=O)(=O)c1cccc(C(=O)OCC(=O)NCc2ccc3c(c2)OCO3)c1`, 0.4% (inactive). Still for that read-out and setting: then `Nc1nnc(SCc2ccc([N+](=O)[O-])cc2)s1`, with 0.4% (inactive); and `C[n+]1ccc(/C=C/c2ccccc2O)c2ccccc21`, with 1.2% (inactive).

Take `COc1ccc2c(/C=C/c3cc[n+](C)cc3)c[nH]c2c1`: the inhibition (at 20 µM) is 6.5% (inactive). Same read-out and setting: in the case of `CCN(CC)C(=O)Cn1cc(S(=O)(=O)CC(=O)Nc2ccccc2C)c2ccccc21` it was 1.2% (inactive). Consider `COc1ccc(/C=C2/SC(c3ccc(C)cc3)=NC2=O)cc1OC`, for which, where the note is “at 20 µM”, the inhibition was 0.3% (inactive). Turning to `O=C1OC(c2ccco2)=N/C1=C\c1ccc(-c2cccc(C(F)(F)F)c2)o1`, the inhibition (at 20 µM) was 55.6% (active) and the inhibition under setting [1] is 164%. As for `O=C(N/N=C/c1ccccc1C(=O)O)c1cc(-c2ccc3c4c(cccc24)CC3)n[nH]1`, the inhibition (at 20 µM) was 69.6% (active). On to `Cc1cc2c(cc1S(=O)(=O)N(C)Cc1ccccc1)OCC(=O)N2`, for which the inhibition (at 20 µM) was -2% (inactive). On the same count and under the same terms, in the case of `Cc1c(C(=O)NC(c2ccccn2)C(F)(F)F)oc2c(F)cccc12` (stereo unspecified) it was 0.9% (inactive); in that of `O=C(/C=C/c1ccco1)Nc1ccccn1`, 33.3% (inactive); in that of `Clc1ccc(/C=N/NC2=Nc3cccc4cccc2c34)cc1`, 43.5% (inactive). Take `Cc1cccc(C)c1-n1cccc1/C=C1/C(=N)N2C(=NC1=O)SN=C2S(C)(=O)=O`: the inhibition (at 20 µM) is 68.4% (active). `Cn1cccc1/C=C1\CC(C(C)(C)C)C/C(=C\c2cccn2C)C1=O` (stereo unspecified): for the setting “at 20 µM”, the inhibition is 2.7% (inactive). The same measure, in the same setting: in the case of `O=C(O)CCn1c(=O)n(CCC(=O)O)c(=O)n(CCC(=O)O)c1=O` it was 0.1% (inactive).

Regarding `O=C(CSc1nnc(SCc2ccccc2)s1)N/N=C/C=C/c1ccco1`, the inhibition (at 20 µM) is 33.4% (inactive). Still for that read-out and setting: in the case of `COc1ccc(OC)c(/C=C2\SC(=S)N(Cc3cccnc3)C2=O)c1` it was 36.3% (inactive).

For the compound `COc1cc(C2CC(=O)Nc3c2c(=O)nc2c(C)cccn32)cc(OC)c1OC` (stereo unspecified), the inhibition (at 20 µM) is 0% (inactive). The same measure, in the same setting: in the case of `COc1ccc(N2CC(C(=O)NCCc3c[nH]c4ccccc34)CC2=O)cc1` (stereo unspecified) it was 0.2% (inactive); in that of `CCN(CC)S(=O)(=O)c1ccc(O)c(C(=O)OCC(=O)Nc2ccc(OC(F)(F)F)cc2)c1`, -1.8% (inactive); in that of `CC1=C(C(=O)NC2CCCc3c2cnn3-c2cccc(C)c2C)OCCO1` (stereo unspecified), -0.2% (inactive).

In the case of `O=C(O)c1ccc(-c2nc3ccccc3s2)o1`, the inhibition (at 20 µM) was 1.8% (inactive).

As for `CCN1CCN(Cc2c(O)ccc3c2O/C(=C\c2ccccc2)C3=O)CC1`, the inhibition runs as follows: (at 20 µM) 67.8% (inactive); under setting [1], 22.1%.

For `O=C1NC(=Nc2ccccc2Cl)S/C1=C\c1cccc([N+](=O)[O-])c1`, the inhibition by setting is: (at 20 µM) 75.6% (inactive); under setting [1], 29.4%.

For `COC(=O)c1cc(S(=O)(=O)NCCc2ccc(Cl)cc2)c[nH]1`, the inhibition (at 20 µM) is 1.3% (inactive). Still for that read-out and setting: then `CCOC(=O)N1CCN(C(=O)c2cc3c(=O)n4cccc(C)c4nc3s2)CC1`, with 1.5% (inactive); and `COc1cc(NC(=O)C2CC(c3c(F)cccc3Cl)=NO2)cc(OC)c1OC` (stereo unspecified), with 0% (inactive); and `Cc1ccc(S(=O)(=O)N2CCC(=O)N(CCOC(=O)Nc3cc(C)cc(C)c3)CC2)cc1`, with -2% (inactive). As to `Cc1ccc(/C=C2\SC(=S)N(/N=C/c3cc([N+](=O)[O-])ccc3O)C2=O)o1`, the inhibition (at 20 µM) is 82.2% (active).

Turning to `COc1ccccc1-c1ccc(/C=C2/C=C(CC(C)C)OC2=O)o1`, where the note is “at 20 µM”, the inhibition is 40.1% (inactive). The same measure, in the same setting: then `Clc1ccc(-c2nnc(Sc3nc4ccccc4o3)c3ccccc23)cc1`, with -0.2% (inactive). On the same count and under the same terms, then `CC(C(=O)Nc1ccc(C(=O)O)c(O)c1)N1C(=O)/C(=C\c2ccco2)SC1=S` (stereo unspecified), with 78.3% (active); and `Cc1nc(SCc2ccccc2)[nH]c(=O)c1CC(=O)OCC(C)C`, with 0.8% (inactive). On to `COc1cc(/C=C2\C(=O)ON=C2c2ccccc2)cc(OC)c1OC`, for which the inhibition (at 20 µM) was 1.4% (inactive). Consider `O=C(O)CCCN1C(=O)/C(=C\c2ccco2)SC1=S`, for which the inhibition was 53% (inactive) (at 20 µM) and 3.5% under setting [1].

As for `COc1ccc(C2NC(=O)c3ccccc3O2)cc1` (stereo unspecified), the inhibition (at 20 µM) is -1.3% (inactive). `CCc1oc2ccccc2c1C(=O)c1cc(Br)c(O)c(Br)c1`: the inhibition was 57.5% (active) (at 20 µM) and 71.4% under setting [1]. As to `CCc1ccc2[nH]c3nc(SCc4nnc(-c5ccc(C)cc5)o4)nnc3c2c1`, the inhibition (at 20 µM) was 1.4% (inactive). Same read-out and setting: then `Cc1sc2ncnc(SCc3ccc(C(=O)O)cc3)c2c1C`, with 9.5% (inactive). As for `N#Cc1c(-c2ccco2)cc(-c2ccccc2)[nH]c1=O`, the inhibition was 50.8% (inactive) (at 20 µM) and 12.4% under setting [1]. For the compound `Cc1ccc(NC2=NCC(=O)N2c2ccc3c(c2)OCCO3)c(C)c1`, under “at 20 µM”, the inhibition was 0.4% (inactive).

Turning to `COc1cccc(-c2c(C(=O)N/N=C(\C)COc3ccccc3)nnn2-c2nonc2N)c1`, the inhibition (at 20 µM) was -1.6% (inactive). Take `CC(C)NC(=O)c1ccc(CN2CCC(Cc3ccccc3)CC2)cc1`: the inhibition (at 20 µM) is -0.1% (inactive). Still for that read-out and setting: in the case of `CCOc1cc2c(cc1C=O)OC(C)C2` (stereo unspecified) it was 0.9% (inactive); in that of `O=c1/c(=C/c2ccc(O)c([N+](=O)[O-])c2)sc2nc3ccccc3n12`, 50.3% (active).

Regarding `COc1cccc(C2C3CN(C)CC=C3C(C#N)=C(N)C2(C#N)C#N)c1OC` (stereo unspecified), the inhibition (at 20 µM) is 149% (inactive). Still for that read-out and setting: in the case of `CCCCNC(=O)CC1N=C2c3ccccc3N=C(SCC(=O)Nc3ccccc3OC)N2C1=O` (stereo unspecified) it was 1.1% (inactive); in that of `COc1ccc2c(n1)Sc1nc3ccccc3nc1N2`, 82.7% (active). On the same count and under the same terms, then `CC(C)OCCCNC(=O)NC12CC3CC(CC(C3)C1)C2`, with 1.1% (inactive). As for `COc1ccccc1/C=C/C=C1N=C(/C=C/c2ccc(Cl)cc2)OC/1=O`, the inhibition reads like this: (at 20 µM) 56.4% (inactive); under setting [1], -0.4%.
